Inconclusive results are not listed. Active and inactive are the calls of the source. The call rests on the fitted dose curve; in most records, active means well fitted curve in either direction with a large enough effect (not every such curve was filed as active); inconclusive means small, poorly fitted or top-dose-only effect, or another doubt; inactive means flat fitted curve, though single readings scatter.
On the % scale 0 is the no-effect control and ±100 the full control effect.

A short description of this assay: AP1 Signaling Pathway (AID 357).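 Further: ME-180 reporter cells stimulated with EGF at its EC50 level.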 The following applies: ME-180 (cervical carcinoma) AP-1-bla reporter, EGF-induced, beta-lactamase ratio, 5 h; at 17.2 µM (top of the series) unless noted. The gist of the method: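 Modulation of EGF-driven AP-1 transcription was assessed with a beta-lactamase reporter in ME-180 cells. Compound and EC50 EGF were co-incubated 5 hours at 37 °C before 2.5-hour CCF4 loading at room temperature and dual-emission reading.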
Turning to `COc1ccccc1NC(=O)CSc1nnc(-c2ccc(NC(C)=O)cc2)n1C`, the activity change, negative = inhibition was -3.49% (inactive).
To `CCOC(=O)c1c(C)[nH]c(/C(C)=N/O)c1C` belongs -4.81% (inactive); to `COC(=O)CSc1nnc(C)c(=O)[nH]1`, 0.589% (inactive); to `Cc1ccc2c(c1)C(CCN)C(=O)N2Cc1ccccc1` (stereo not drawn), 19.6% (inactive).
To `CC(C)(C#N)C(C)(C)c1nn[nH]n1` belongs 6.02% (inactive).
On to `Cc1cc(NC(CC(C)C)C(=O)O)nc(Cc2ccccc2)n1` (stereo not drawn), for which the activity change, negative = inhibition is 0.713% (inactive).
The figure for `CCOC(=O)c1c(C)oc2ccc(OCC(=O)C(C)(C)C)cc12` is -23.5% (inactive).
To `CCOC(=O)C1CCCN(c2nc3ccccc3nc2C(C#N)C(=O)OCCOC)C1` (stereo not drawn) belongs -28.5% (inactive); to `Cc1nn(CC(=O)NCCN2CCOCC2)c(=O)c2ccccc12`, 5.98% (inactive); to `CCc1ccc2c(c1)C(C)=CC(C)(C)N2`, 1.34% (inactive).
With `Nc1nnnn1/N=C/c1ccccn1`, the activity change, negative = inhibition was -1.28% (inactive).
To `CCOC(=O)CC(C#N)c1cn(C)c2ccccc12` (stereo not drawn) belongs 8.21% (inactive); to `Oc1ccc2ccccc2c1C=NC12CN3CCN(CN(C3)C1)C2`, 6.89% (inactive).
To `CCOC(=O)CNS(=O)(=O)c1cc(-c2n[nH]c(=O)c3ccccc23)ccc1C` belongs -5.55% (inactive); to `O=C(CN1C2=NCCN2c2ccccc21)N1CCOCC1`, 5.86% (inactive).
To `COc1cccc(NC(=O)CSC2=C(C#N)C(c3ccco3)C3=C(CCCC3=O)N2)c1` (stereo not drawn) belongs -18.7% (inactive).
`OCCOCCNc1ncnc2c1cnn2-c1ccccc1`: the activity change, negative = inhibition is 7% (inactive).
Take `CCN(CC)C(=O)CSC1=C(C#N)C(c2cccs2)C=C(C)N1` (stereo not drawn): the activity change, negative = inhibition was -28.4% (inactive).

These data come from PubChem BioAssay (NCATS).
